# In the supplement of paper PMC8728848:
# Many of the other results were omitted from the sample, so the strongest signals are more common in it than they were.
# B1: PEB3 (Campylobacter jejuni), Q0PBL7 (protein)
# chain: MKKIITLFGACALAFSMANADVNLYGPGGPHTALKDIANKYSEKTGVKVNVNFGPQATWFEKAKKDADILFGASDQSALAIASDFGKDFNVSKIKPLYFREAIILTQKGNPLKIKGLKDLANKKVRIVVPEGAGKSNTSGTGVWEDMIGRTQDIKTIQNFRNNIVAFVPNSGSARKLFAQDQADAWITWIDWSKSNPDIGTAVAIEKDLVVYRTFNVIAKEGASKETQDFIAYLSSKEAKEIFKKYGWRE
# B2: exo-alpha-sialidase (Propionibacterium acnes), Q6A7G1 (protein)
# chain: GSHMSGRAPAPVAATTQPKLVTGDITSTDQSGTNLFFGKKIVRNARGAIMKVDRTWPAAVPAPLPDVRADSSTRMLLGPVVDLAVNEHPEGVFYRIPALATASNGDLLASYDLRPGSAGDAPNPNSIVQRRSRDNGRTWGPQTVIHAGTPGRRKVGYSDPSYLVDPATGRILNFHVKSYDRGFATSEVGTDPDDRHVLHAEVSTSTDNGHTWTHRDITREITSDPTTRTRFVASGQGIALLHGPHAGRLIAQMTVRNSVGQQAQSIYSDDHGITWHAGNPVGRMMDENKVVELSDGTLMLNSRDAARSGRRKVAYSQDGGLTWGPVKLVDDLIDPTNNAQIIRAYPNARAGSAKARILLFTNARNATERVNGTLSVSCDDGRTWVSHQTYMPGEVGYTTAAVQSDGALGVLWERDGIRYSTIPMGWLNSVCPLAPSGRPTSGKPTSGTSLPPTAT
# Columns and labels:
# Assay in all cases: glycan array binding signal (z-score within array); higher = stronger binding
# Details in all cases: glycan notation: IUPAC condensed, linker removed
# [1] = target: Fuc(a1-2)Gal(b1-3)GalNAc(b1-4)[Neu5Ac(a2-3)]Gal(b1-4)Glc
# Method in brief: (§1)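 Glycan array data were curated from 3228 arrays in the Consortium for Functional Glycomics database and kept only where the protein sequence was available. Glycan names were converted to IUPAC-condensed notation, and columns mapping to the same glycan were averaged. The binding signal is a within-array Z-score, averaged across arrays of the same protein sequence at different concentrations or buffers and across linkers. Negative Z-scores can be read as non-binding.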
# [2] = target: Fuc(a1-2)Gal(b1-3)[Fuc(a1-4)]GlcNAc
# Method in brief: as §1
# [3] = target: Fuc(a1-2)Gal(b1-4)[Fuc(a1-3)]GlcNAc(b1-2)Man(a1-3)[Fuc(a1-2)Gal(b1-4)[Fuc(a1-3)]GlcNAc(b1-2)Man(a1-6)]Man(b1-4)GlcNAc(b1-4)GlcNAc
# Method in brief: as §1
# [4] = target: Fuc(a1-2)[Gal(a1-3)]Gal(b1-4)Glc
# Method in brief: as §1
# [5] = target: Fuc(a1-2)[Gal(a1-3)]Gal(b1-4)GlcNAc
# Method in brief: as §1
# [6] = target: Fuc(a1-3)[Gal(b1-4)]GlcNAc(b1-4)Gal(b1-4)[Fuc(a1-3)]GlcNAc(b1-4)Gal(b1-4)[Fuc(a1-3)]GlcNAc
# Method in brief: as §1
# [7] = target: Fuc(a1-3)[Gal3S(b1-4)]GlcNAc6S
# Method in brief: as §1
# [8] = target: Fuc(a1-4)GlcNAc
# Method in brief: as §1
# [9] = target: Gal(a1-3)Gal
# Method in brief: as §1
# [10] = target: Gal(a1-3)Gal(b1-3)[Fuc(a1-4)]GlcNAc(b1-2)Man(a1-3)[Gal(a1-3)Gal(b1-3)[Fuc(a1-4)]GlcNAc(b1-2)Man(a1-6)]Man(b1-4)GlcNAc(b1-4)GlcNAc
# Method in brief: as §1
# [11] = target: Gal(a1-3)Gal(b1-4)GlcNAc(b1-3)GalNAc
# Method in brief: as §1
# [12] = target: Gal(b1-3)GlcNAc(b1-3)Gal(b1-4)GlcNAc(b1-6)[Gal(b1-3)GlcNAc(b1-3)]Gal(b1-4)Glc
# Method in brief: as §1
# [13] = target: Gal(b1-3)[Fuc(a1-4)]GlcNAc(b1-3)Gal(b1-4)[Fuc(a1-3)]GlcNAc
# Method in brief: as §1
# [14] = target: Gal(b1-3)[Neu5Ac(a2-6)]GalNAc
# Method in brief: as §1
# [15] = target: Gal(b1-4)GlcNAc(b1-3)[Gal(b1-4)GlcNAc(b1-6)]Gal(b1-4)GlcNAc
# Method in brief: as §1
# [16] = target: Gal(b1-4)GlcNAc(b1-6)[Gal(b1-3)]GalNAc
# Method in brief: as §1
# [17] = target: GalNAc(b1-4)GlcNAc(b1-2)Man(a1-3)[GalNAc(b1-4)GlcNAc(b1-2)Man(a1-6)]Man(b1-4)GlcNAc(b1-4)GlcNAc
# Method in brief: as §1
# [18] = target: GlcNAc(a1-4)Gal(b1-4)GlcNAc(b1-3)Gal(b1-4)[Fuc(a1-3)]GlcNAc(b1-3)Gal(b1-4)[Fuc(a1-3)]GlcNAc
# Method in brief: as §1
# [19] = target: GlcNAc(b1-2)Gal(b1-3)GalNAc
# Method in brief: as §1
# [20] = target: GlcNAc(b1-3)Gal(b1-3)GalNAc
# Method in brief: as §1
# [21] = target: GlcNAc(b1-3)GalNAc
# Method in brief: as §1
# [22] = target: Man(a1-2)Man(a1-3)[Man(a1-6)]Man(a1-6)[Man(a1-2)Man(a1-3)]Man(b1-4)GlcNAc(b1-4)GlcNAc
# Method in brief: as §1
# [23] = target: Man(a1-3)[Man(a1-6)]Man(a1-6)[Man(a1-3)]Man
# Method in brief: as §1
# [24] = target: Neu5Ac(a2-3)Gal(b1-3)GlcNAc(b1-3)Gal(b1-4)GlcNAc
# Method in brief: as §1
# [25] = target: Neu5Ac(a2-3)Gal(b1-4)GlcNAc(b1-3)Gal(b1-4)GlcNAc(b1-3)Gal(b1-4)GlcNAc
# Method in brief: as §1
# [26] = target: Neu5Ac(a2-3)Gal(b1-4)GlcNAc(b1-3)Gal(b1-4)[Fuc(a1-3)]GlcNAc
# Method in brief: as §1
# [27] = target: Neu5Ac(a2-3)Gal(b1-4)[Fuc(a1-3)]GlcNAc(b1-3)GalNAc
# Method in brief: as §1
# [28] = target: Neu5Ac(a2-6)Gal(b1-4)GlcNAc(b1-2)Man(a1-3)[Neu5Ac(a2-6)Gal(b1-4)GlcNAc(b1-2)Man(a1-6)]Man(b1-4)GlcNAc(b1-4)GlcNAc
# Method in brief: as §1
# [29] = target: Neu5Ac(a2-6)Gal(b1-4)GlcNAc(b1-2)Man(a1-6)[GlcNAc(b1-2)Man(a1-3)]Man(b1-4)GlcNAc(b1-4)GlcNAc
# Method in brief: as §1
# [30] = target: Neu5Ac(a2-6)Gal(b1-4)GlcNAc(b1-3)GalNAc
# Method in brief: as §1
# [31] = target: Neu5Ac(a2-6)GlcNAc(b1-4)GlcNAc
# Method in brief: as §1
# [32] = target: Neu5Ac(a2-8)Neu5Ac(a2-8)Neu5Ac(a2-8)Neu5Ac(a2-3)[GalNAc(b1-4)]Gal(b1-4)Glc
# Method in brief: as §1
# [33] = target: Neu5Gc(a2-3)Gal(b1-4)GlcNAc
# Method in brief: as §1
# [34] = target: Fuc(a1-2)Gal(b1-4)Glc
# Method in brief: as §1
# [35] = target: Fuc(a1-2)Gal(b1-4)Glc6S
# Method in brief: as §1
# [36] = target: Fuc(a1-2)[GalNAc(a1-3)]Gal(b1-3)GlcNAc
# Method in brief: as §1
# [37] = target: Fuc(a1-3)[Gal(b1-4)]GlcNAc(b1-4)Gal(b1-4)[Fuc(a1-3)]GlcNAc
# Method in brief: as §1
# [38] = target: Gal(a1-2)Gal
# Method in brief: as §1
# [39] = target: Gal(a1-4)Gal(b1-4)Glc
# Method in brief: as §1
# [40] = target: Gal(a1-4)Gal(b1-4)GlcNAc(b1-3)Gal(b1-4)Glc
# Method in brief: as §1
# [41] = target: Gal(b1-3)GlcNAc(b1-3)Gal(b1-3)GlcNAc
# Method in brief: as §1
# [42] = target: Gal(b1-4)GlcNAc(a1-6)Gal(b1-4)GlcNAc
# Method in brief: as §1
# [43] = target: Gal3S(b1-3)GalNAc
# Method in brief: as §1
# [44] = target: Gal3S(b1-4)GlcNAc
# Method in brief: as §1
# [45] = target: Neu5Ac(a2-3)Gal(b1-3)GalNAc
# Method in brief: as §1
# [46] = target: Neu5Ac(a2-3)Gal(b1-3)GalNAc(b1-4)[Neu5Ac(a2-3)]Gal(b1-4)Glc
# Method in brief: as §1
# [47] = target: Neu5Ac(a2-3)Gal(b1-3)GalNAc6S
# Method in brief: as §1
# [48] = target: Neu5Ac(a2-3)Gal(b1-3)GlcNAc(b1-3)GalNAc
# Method in brief: as §1
# [49] = target: Neu5Ac(a2-3)Gal(b1-3)[Fuc(a1-4)]GlcNAc(b1-3)Gal(b1-3)[Fuc(a1-4)]GlcNAc
# Method in brief: as §1
# [50] = target: Neu5Ac(a2-3)Gal(b1-3)[Neu5Ac(a2-6)]GalNAc
# Method in brief: as §1
# [51] = target: Neu5Ac(a2-3)Gal(b1-4)GlcNAc(b1-6)[Neu5Ac(a2-3)Gal(b1-3)]GalNAc
# Method in brief: as §1
# [52] = target: Neu5Ac(a2-3)[Neu5Ac(a2-6)]GalNAc
# Method in brief: as §1
# [53] = target: Neu5Ac(a2-6)GalNAc
# Method in brief: as §1
# [54] = target: Neu5Gc(a2-3)Gal(b1-4)[Fuc(a1-3)]GlcNAc
# Method in brief: as §1
binder,measurement,setting,value
B1,glycan array binding signal (z-score),[1],0.671
same,glycan array binding signal (z-score),[2],7.5
same,glycan array binding signal (z-score),[3],4.64
same,glycan array binding signal (z-score),[4],-1.35
same,glycan array binding signal (z-score),[5],0.283
same,glycan array binding signal (z-score),[6],0.144
same,glycan array binding signal (z-score),[7],0.696
same,glycan array binding signal (z-score),[8],-0.82
same,glycan array binding signal (z-score),[9],-0.384
same,glycan array binding signal (z-score),[10],4.25
same,glycan array binding signal (z-score),[11],0.06
same,glycan array binding signal (z-score),[12],-0.921
same,glycan array binding signal (z-score),[13],-0.524
same,glycan array binding signal (z-score),[14],-1.27
same,glycan array binding signal (z-score),[15],-0.199
same,glycan array binding signal (z-score),[16],0.227
same,glycan array binding signal (z-score),[17],4.25
same,glycan array binding signal (z-score),[18],3.7
same,glycan array binding signal (z-score),[19],-0.834
same,glycan array binding signal (z-score),[20],2.96
same,glycan array binding signal (z-score),[21],-0.715
same,glycan array binding signal (z-score),[22],-0.005
same,glycan array binding signal (z-score),[23],-1.11
same,glycan array binding signal (z-score),[24],-0.117
same,glycan array binding signal (z-score),[25],-1.17
same,glycan array binding signal (z-score),[26],0.473
same,glycan array binding signal (z-score),[27],4.53
same,glycan array binding signal (z-score),[28],0.39
same,glycan array binding signal (z-score),[29],-0.237
same,glycan array binding signal (z-score),[30],-0.21
same,glycan array binding signal (z-score),[31],-0.895
same,glycan array binding signal (z-score),[32],-0.3
same,glycan array binding signal (z-score),[33],-0.701
B2,glycan array binding signal (z-score),[1],-0.338
same,glycan array binding signal (z-score),[34],-0.361
same,glycan array binding signal (z-score),[35],-0.256
same,glycan array binding signal (z-score),[36],-0.343
same,glycan array binding signal (z-score),[37],-0.311
same,glycan array binding signal (z-score),[38],-0.331
same,glycan array binding signal (z-score),[11],-0.36
same,glycan array binding signal (z-score),[39],-0.366
same,glycan array binding signal (z-score),[40],-0.337
same,glycan array binding signal (z-score),[41],-0.354
same,glycan array binding signal (z-score),[42],-0.353
same,glycan array binding signal (z-score),[43],-0.343
same,glycan array binding signal (z-score),[44],-0.268
same,glycan array binding signal (z-score),[45],3.6
same,glycan array binding signal (z-score),[46],6.27
same,glycan array binding signal (z-score),[47],3.54
same,glycan array binding signal (z-score),[48],3.71
same,glycan array binding signal (z-score),[49],0.022
same,glycan array binding signal (z-score),[50],3.45
same,glycan array binding signal (z-score),[51],4.39
same,glycan array binding signal (z-score),[52],4.53
same,glycan array binding signal (z-score),[53],-0.072
same,glycan array binding signal (z-score),[31],3.52
same,glycan array binding signal (z-score),[54],-0.196
